# S2 tox – reduces viability in counter-screen for ATXN expression inhibitors. 400,000 tested, 0.49% active. S2 cells (HEK-293 line with an ATXN2-luciferase reporter) viability, CellTiter-Fluor protease fluorescence, 24 h. Potency, µM (series often up to 56.7 µM), usual class: cytotoxic; note: potency is the fitted concentration of half-maximal effect; nearly all actives have a fitted effect of over 40% in size
# TGFb SMAD3 inh – inhibitors of TGF-b signaling | HepG2 CAGA-GFP TGF-b/SMAD3 reporter, GFP fluorescence, 18 h; TGF-beta stimulated, 500 pg/mL final | Potency, µM (top dose mostly 46.1 µM), for the others: at the top dose activity, negative = inhibition, usual class: inhibitors | 410,000 tested, 1.2% active | AID 588855; note: potency is the fitted concentration of half-maximal effect; % is set by controls: 0 for no effect and ±100 for the full control effect; nearly all actives have a fitted effect of over 65% in size
#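 HEPG2 CAGA-GFP reporter cells (1000/well, DMEM with 1% FBS) received compounds, then recombinant TGF-beta at 500 pg/mL final for 18 hours at 37 degrees C. Per-cell GFP summed per well was normalised to unstimulated and stimulated DMSO controls before curve fitting.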
# ATXN2 expr inh – ATXN2 expression inhibition. HEK-293 ATXN2-luciferase reporter, luminescence, 24 h. Potency, µM (doses to about 57 µM), without a hit: at the highest dose activity change, negative = inhibition, actives largely listed as inhibitors. 360,000 tested, 0.72% active. AID 1745845; note: potency is the fitted concentration of half-maximal effect; % is set by controls: 0 for no effect and ±100 for the full control effect; nearly all actives have a fitted effect of over 55% in size
#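 ATXN2-luciferase reporter cells (luciferase flanked by upstream and downstream ATXN2 gene portions) were treated 24 h at 37 °C with compounds at up to 57 uM. SteadyGlo luminescence gave expression; GF-AFC fluorescence gave viability.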
# HepG2 tox – counter-screen for TGF-b inhibitors: cytotoxicity in HepG2 cells; Potency, µM (doses to about 46.1 µM), without a hit: at the highest dose activity change, negative = cytotoxicity, actives largely listed as cytotoxic; HepG2 CAGA-GFP viability, ATP luminescence, 18 h; AID 588856; 410,000 tested, 0.76% active; note: potency is the fitted concentration of half-maximal effect
#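 CellTiter-Glo luminescence gave cytotoxicity after 18 hours at 37 degrees C. The cells were HepG2 CAGA-GFP in 1% FBS DMEM, stimulated with 500 pg/mL TGF-beta after compound addition. %Activity was normalised to no-cell wells (complete cell-killing) and DMSO (no toxicity), and curves were fitted and classified.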
# D3 antag – D3 dopamine receptor (human) antagonism; P35462; D3R cells, DiscoveRx beta-arrestin luminescence, antagonist mode; stronger effect = lower value; max response, negative = inhibition, %; 360,000 tested, 2.5% active; AID 652054; in the data active = max response below about -50%; inconclusive = no clear call, values can overlap the other calls; note: % is set by controls: 0 for no effect and ±100 for the full control effect
# Target sequence (P35462 whole entry, looked up): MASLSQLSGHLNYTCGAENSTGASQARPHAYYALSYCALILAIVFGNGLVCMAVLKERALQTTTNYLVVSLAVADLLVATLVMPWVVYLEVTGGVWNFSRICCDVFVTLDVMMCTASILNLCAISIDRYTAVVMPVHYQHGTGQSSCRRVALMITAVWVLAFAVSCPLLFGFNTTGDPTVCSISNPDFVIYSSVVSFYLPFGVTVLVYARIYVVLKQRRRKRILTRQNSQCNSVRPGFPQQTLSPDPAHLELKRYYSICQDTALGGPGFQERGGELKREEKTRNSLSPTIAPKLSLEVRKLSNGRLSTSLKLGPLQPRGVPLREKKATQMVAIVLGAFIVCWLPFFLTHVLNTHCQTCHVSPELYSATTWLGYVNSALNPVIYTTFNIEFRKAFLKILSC
#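 Cells expressing the human receptor were seeded at 1500 cells/well, incubated overnight at 37 degrees C in 5% CO2, then exposed to library compounds with dopamine controls for 90 minutes at 37 degrees C before luminescent detection.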
# DRD3 agonist – activates the human D3 dopamine receptor | D3R DiscoveRx beta-arrestin cells, luminescence, 90 min | max activation, % | 410,000 tested, 0.58% active | AID 652048 | P35462; in the data active = max activation above about 30%; note: 0% is about no effect
#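 Cells at 1500/well, incubated overnight, then treated with pinned compounds (dopamine as control) for 90 min at 37 degrees C. DiscoveRx reagent added for 30 - 60 minutes at room temperature; luminescence read.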
# * marks the source's active call; other numbers are inactive results; i = inactive; ? = inconclusive; . = no result given. Only some compounds are listed: those with a hit (about 4.8% of all), similar ones and a draw of the others. Unless noted, calls come from the whole dose curve; as a rule, active = well fitted curve in the direction sought with a large enough effect; inconclusive = small, poorly fitted or top-dose-only effect, or another doubt; inactive = no such curve, though single readings can be large; an effect the other way counts as inactive or inconclusive.
SMILES,S2 tox,TGFb SMAD3 inh,ATXN2 expr inh,HepG2 tox,D3 antag,DRD3 agonist
O=S1(=O)CCO[C@H]2CCCC[C@@H]2N1Cc1ccc(Cl)cc1,.,-24%,.,-20%,.,.
CC(C)C(NS(=O)(=O)c1ccc2c(c1)oc(=O)n2C)C(=O)N1CCN(c2cccc(Cl)c2)CC1 (stereo unspecified),i,?,-14%,-24%,.,-6
COc1ccc(CN(C)C(=O)c2cc(-c3ccccc3)nc3ccc(C)cc23)c(OC)c1OC,?,-8%,?,-34%,31,0
COc1ccc(N2CCN(c3nc4cc(C)ccc4cc3C=O)CC2)cc1,i,-23%,-12%,-11%,-2,31*
Cc1ncc2c(c1CNS(=O)(=O)N(C)C)CCN(C(=O)/C=C/c1ccccc1F)C2,i,.,.,.,.,.
O=C(CNc1ccccc1)N/N=C/c1c(O)ccc2ccccc12,i,?,7.1µM*,-42%,15,-7
CNC(=S)N=Nc1c(O)[nH]c2ccccc12,i,0%,1%,-19%,?,-16
O=C(/C=C/c1cccs1)NC(=S)NNC(=O)Cc1cccs1,i,4%,-21%,6%,-80*,4
Cc1cc2c(s1)c1cnn(CC(=O)N3CCOCC3)c(=O)c1n2C,.,-7%,.,-7%,.,.
CCOC(=O)C1CCN(S(=O)(=O)c2ccc(N3CCCCS3(=O)=O)cc2)CC1,i,?,-17%,1%,.,5
COc1ccc2oc(-c3ccc(NC(=O)c4ccc(N5CCOCC5)c([N+](=O)[O-])c4)cc3)nc2c1,?,-2%,?,-3%,82,54*
CCC1=NN(C(=O)C(=O)NCCc2ccccc2)C(O)(C(F)(F)F)C1 (stereo unspecified),i,5%,-13%,-21%,-65*,-16
CCN(CC)CCNc1ccc(CO)c2sc3ccccc3c(=O)c12,32µM*,?,28µM*,-15%,-63*,-48
Nc1c(C(=O)Nc2ccc(S(=O)(=O)N3CCCC3)cc2)sc2nc3ccc(OC(F)(F)F)cc3cc12,.,-12%,?,1.8µM*,0,-29
COc1ccc(NC(=O)c2cc(-c3ccc(F)cc3)no2)cc1OC,i,35%,7%,3%,.,7
COc1ccc(-c2cnc(N)n2C)cc1,i,14%,.,-19%,1,-1
O=C(NCCN1CCN(c2ccccc2F)CC1)C1c2ccccc2C(=O)N2CCc3ccccc3C12 (stereo unspecified),?,-6%,-15%,-11%,-57*,-2
C/C(=N/NS(=O)(=O)c1ccc(C)c(C)c1)c1c[nH]c2ccccc12,i,-22%,1%,-27%,-6,2
CCc1ccc(Oc2c(C(F)(F)F)oc3c(CN4CCCC(C)C4)c(O)ccc3c2=O)cc1 (stereo unspecified),.,-20%,.,-20%,.,5
Cc1cc(Cl)c(OCCCNCc2ccccc2)c(Br)c1,?,?,?,10µM*,-62*,-11
Cc1ccc(CN2C3=NCCCN3c3ccccc32)cc1,i,?,-19%,-33%,0,-4
COc1ccc2c(c1)c1c(c(=O)n(-c3ccccc3C)c(=O)n1CC(=O)Nc1c(C)cccc1C)n2C,i,-15%,5%,3%,.,-7
CN(C)CCCN(C(=O)/C=C/c1cccs1)c1nc2ccc(F)cc2s1,.,17%,?,16µM*,-9,-28
CC1(C)CC(=O)C(C=Nc2cccnc2)=C(O)C1,i,-3%,2%,-12%,-13,6
O=C(Cc1ccc(F)cc1)N1CCC(CC2CC(c3cccc(Br)c3)=NO2)(C(=O)NCC2CCCCC2)CC1 (stereo unspecified),?,-16%,-19%,-26%,-51*,-30
SMILES,S2 tox,TGFb SMAD3 inh,ATXN2 expr inh,HepG2 tox,D3 antag,DRD3 agonist
Cc1ccc(C(=O)CSc2nc(C)cc(SCc3nnc(-c4ccccc4)o3)n2)cc1,i,-4%,1%,-6%,3,11
CC(=O)Nc1ccc(SC[C@H](C)CN2CC[C@H](C(C)(C)C)CCC2=O)cc1,28µM*,?,?,-26%,28,7
COc1cccc(Cn2c(CNS(=O)(=O)c3ccc(F)c(Cl)c3)nc3cccnc32)c1,.,?,.,-20%,.,-32
COc1cccc2c1C1COC3C4CC(C(=O)O)C(C(C2)N13)N4C (stereo unspecified),?,?,11µM*,-45%,-3,-19
COc1ccc2[nH]c3nc(SCc4nnc(-c5ccc(C)cc5)o4)nnc3c2c1,.,9%,20µM*,-2%,10,0
O=C(Cn1ccn(-c2ccc(F)cc2)c(=O)c1=O)NCCc1ccccc1,.,-3%,.,-27%,.,-4
O=C(CCN1CCCCC1)Nc1ccc(Br)cc1,i,-2%,-12%,-21%,-69*,-13
CC(=O)NS(=O)(=O)c1ccc(Nc2ccc([N+](=O)[O-])c3nonc23)cc1,?,1%,.,10%,-54*,-25
CCOc1ccccc1C(=O)Nc1c(C(=O)Nc2ccc(F)cc2)oc2ccccc12,?,?,4%,8%,.,-8
C=C1C(=O)CC2=C1[C@](Cc1ccc(F)cc1)(C(=O)OC)N(C(=O)c1ccccc1)C2,?,.,0%,.,16,-5
CC(=O)c1c(C)[nH]c(C(=O)NCCC2=CCCCC2)c1C,i,-14%,54%,-19%,-57*,2
COc1ccc(CC(N)c2csc(NC(=O)C(c3ccccc3)c3ccccc3)n2)cc1 (stereo unspecified),?,?,?,11µM*,-2,-3
Cc1ccc(S(=O)(=O)N2CCN(c3nc(-c4ccc(CN5CCNCC5)s4)nc4ccccc34)CC2)cc1,.,?,.,-98%,.,.
O=C(NCCn1cc(SCc2ccc(F)cc2)c2ccccc21)c1cccs1,?,11µM*,?,-22%,.,8
COCC(=O)Nc1cc(C(=O)N2CCCOc3c(cccc3OC)C2)c2c(c1)nc(C1CCC1)n2C,i,.,.,.,.,.
CC(C)C(=O)Nc1cccc(-c2cnc3ccccc3n2)c1,i,5%,12%,-35%,4,5
CCc1ncn(CCc2ccccc2OC)c1C(C)C,i,.,-3%,.,-24,-16
CCN1CCN(c2ccc([N+](=O)[O-])c(Sc3nc4ccccc4[nH]3)c2)CC1,?,9%,-35%,-6%,-94*,-39
CC(C)Cc1nnc(NC(=O)CCC(=O)N2CCN(Cc3ccc(F)cc3)CC2)s1,i,-9%,-18%,-9%,2,1
CN(C)/[N+]([O-])=N/Oc1ccc([N+](=O)[O-])cc1[N+](=O)[O-],.,?,.,-90%,.,.
